Structures can show the parent of a compound that is named as a salt.
tested on: Klebsiella aerogenes DSM 30053; assay: growth (OD595) fold change vs plate DMSO controls (fold change (ratio)); higher = more growth; conditions: incubation time: 27 h, anaerobic, 37 °C
How it was run: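 Growth is the fold change relative to the median of plate DMSO controls. Readings came from anaerobic mGAM cultures in 96-well plates grown for 27 h at 37 °C and read at 595 nm. They were blank-subtracted, corrected for compound background with 20 µM compound solutions in water, and converted to OD with a calibration factor of 5. Values are means of 2 biological replicates, and fold changes above 1.5 were set to NA.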

Row | Compound | growth
1 | CCCCCCC[N+](CC)(CC)CCCCc1ccc(Cl)cc1 [Clofilium tosylate] (20 µM) | 1.07
2 | N=C(N)NCC1COC2(CCCCC2)O1 (centres undefined) [Guanadrel sulfate] (20 µM) | 0.986
3 | CCCC(CCC)C(=O)O[C@H]1C[C@H]2CC[C@@H](C1)[N+]2(C)C [Anisotropine Methylbromide] (20 µM) | 0.99
4 | COc1ccc2c(c1)c(CC(=O)OCC(=O)O)c(C)n2C(=O)c1ccc(Cl)cc1 [Acemetacin] (20 µM) | 0.985
5 | CN1CCCN=C1/C=C/c1cccc(O)c1 [Oxantel pamoate] (20 µM) | 1.03
6 | COc1c(O[C@@H]2O[C@H](CO)[C@@H](O)[C@H](O)[C@H]2O)cc2c(c1OC)-c1ccc(SC)c(=O)cc1[C@@H](NC(C)=O)CC2 [Thiocolchicoside] (20 µM) | 0.975
7 | Cc1c(Nc2ncccc2C(=O)O)cccc1C(F)(F)F [Flunixin meglumine] (20 µM) | 1.05
8 | C#C[C@]1(OC(C)=O)CC[C@H]2[C@@H]3CCC4=CC(=NO)CC[C@@H]4[C@H]3CC[C@@]21CC (mixture of isomers) [Norgestimate] (20 µM) | 1.01
9 | CC12CC3CC(C)(C1)CC(N)(C3)C2 [Memantine hydrochloride] (20 µM) | 1
10 | CC(CCc1ccccc1)NCC(O)c1ccc(O)c(C(N)=O)c1 (centres undefined) [Labetalol hydrochloride] (20 µM) | 0.974
11 | CCCCc1oc2ccc(NS(C)(=O)=O)cc2c1C(=O)c1ccc(OCCCN(CCCC)CCCC)cc1 [Dronedarone hydrochloride] (20 µM) | 1.02
12 | CCN1CCCC(OC(=O)C(c2ccccc2)c2ccccc2)C1 (centres undefined) [Piperidolate hydrochloride] (20 µM) | 0.987
13 | C[C@]1(Cn2ccnn2)[C@H](C(=O)O)N2C(=O)C[C@H]2S1(=O)=O [Tazobactam] (20 µM) | 0.973
14 | O=C(CCCN1CCN(c2ccccn2)CC1)c1ccc(F)cc1 [Azaperone] (20 µM) | 0.974
15 | CC(=O)Nc1c(I)c(NC(C)=O)c(I)c(C(=O)O)c1I [Diatrizoic acid dihydrate] (20 µM) | 1.01
16 | CN[C@@H]1[C@@H](O)[C@@H](O[C@@H]2[C@@H](O)[C@H](O[C@H]3OC(CN)=CC[C@H]3N)[C@@H](N)C[C@H]2N)OC[C@]1(C)O [Sisomicin sulfate] (20 µM) | 0.992
17 | CC(CN(C)C)C(C)(O)Cc1ccc(Cl)cc1 (centres undefined) [Clobutinol hydrochloride] (20 µM) | 1.02
18 | CC(=O)[C@H]1CC[C@H]2[C@@H]3C[C@H](C)C4=CC(=O)CC[C@]4(C)[C@H]3[C@@H](O)C[C@]12C [Medrysone] (20 µM) | 1.05
19 | CC(C(=O)O)c1ccc(-c2ccccc2)c(F)c1 (centres undefined) [Flurbiprofen] (20 µM) | 1
20 | CCOC(=O)/C=C(C)/C=C/C=C(C)/C=C/c1c(C)cc(OC)c(C)c1C [Etretinate] (20 µM) | 0.965

Row | Compound | growth
21 | c1ccc2c(CC3=NCCN3)cccc2c1 [Naphazoline hydrochloride] (20 µM) | 0.644
22 | CCCCC(=O)N(Cc1ccc(-c2ccccc2-c2nnn[nH]2)cc1)[C@H](C(=O)O)C(C)C [Valsartan] (20 µM) | 1.08
23 | COc1ccccc1O [Guaiacol] (20 µM) | 1
24 | OC[C@H]1O[C@@H](O[C@@H]2[C@@H](CO)OC(O)(CO)[C@H]2O)[C@H](O)[C@@H](O)[C@H]1O (mixture of isomers) [Lactulose] (50 µM) | 1.01
25 | CC(C)COC(=O)OCN1C(=O)CN(CCN2CC(=O)N(COC(=O)OCC(C)C)C(=O)C2)CC1=O [Sobuzoxane] (20 µM) | 1.03
26 | NS(=O)(=O)c1cc2c(cc1C(F)(F)F)NC(Cc1ccccc1)NS2(=O)=O (centres undefined) [Bendroflumethiazide] (20 µM) | 1.06
27 | CCOC(=O)[C@H](CCc1ccccc1)N[C@H]1CCc2ccccc2N(CC(=O)O)C1=O [Benazepril hydrochloride] (20 µM) | 1
28 | CC(=O)Oc1cc(C(C)C)c(OCCN(C)C)cc1C [Moxisylyte hydrochoride] (20 µM) | 1.03
29 | O=C1c2c(O)ccc(O)c2C(=O)c2c(NCCNCCO)ccc(NCCNCCO)c21 [Mitoxantrone dihydrochloride] (20 µM) | 1.02
30 | Nc1cccc2c1C(=O)N(C1CCC(=O)NC1=O)C2=O (centres undefined) [Pomalidomide] (20 µM) | 1.02
31 | CCCCOc1ccc(C(=O)CCN2CCCCC2)cc1 [Dyclonine hydrochloride] (20 µM) | 0.966
32 | OCC(O)CN1CCN(c2ccccc2)CC1 (centres undefined) [Dropropizine] (20 µM) | 1.02
33 | CN(C)CCC(c1ccc(Cl)cc1)c1ccccn1 (centres undefined) [Chlorpheniramine maleate] (20 µM) | 0.719
34 | CNCC(O)c1ccc(OC(=O)C(C)(C)C)c(OC(=O)C(C)(C)C)c1 (centres undefined) [Dipivefrin hydrochloride] (20 µM) | 0.982
35 | CC(=O)O[C@H]1C[C@@]2(C)[C@@H](C[C@@H](O)[C@H]3[C@@]4(C)CC[C@@H](O)[C@@H](C)[C@@H]4CC[C@@]32C)/C1=C(\CCC=C(C)C)C(=O)O [Fusidic acid sodium salt] (20 µM) | 1.09
36 | CCOc1ccccc1OCC1CNCCO1 (centres undefined) [Viloxazine hydrochloride] (20 µM) | 0.986
37 | OC[C@H]1O[C@@H](O[C@H]2[C@H](O)[C@@H](O)[C@H](O)O[C@@H]2CO)[C@H](O)[C@@H](O)[C@H]1O [Lactose] (50 µM) | 1.05
38 | CCC(=O)c1ccc(O)cc1 [Paroxypropione] (20 µM) | 0.996
39 | CCOc1ccc2ccccc2c1C(=O)N[C@@H]1C(=O)N2[C@@H]1SC(C)(C)[C@@H]2C(=O)O [Nafcillin sodium salt monohydrate] (20 µM) | 1.01
